Experimental data taken from the supplement of paper PMC10849652.
About 7,900 targets were measured; listed, in parts, are those with a hit and a random draw of the rest. About 0.6% of all pairs of compound and target were hits. A number with no mark means an inactive call.

Columns and labels:
Assay in all cases: log2 fold change, soluble protein after heating vs DMSO (PISA); higher = thermal stabilisation; K562 cells, 10 uM, 30 min; active = over 0.2 and 3.5 SD of the protein, either way, in both replicates (recomputed)
[1] = compound: CC1=C(C=C(C=C1)NC(=O)C2=CC(=CC=C2)C(C)(C)C#N)NC3=CC4=C(C=C3)N=CN(C4=O)C
Summary of the method: (§1)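 Values are thermal stability changes relative to control samples and are taken from duplicates. They are stated as log2 fold changes. Before quantification by TMTpro 16plex LC-MS/MS with equalised channel sums, K562 cells at 2×10^6 cells/mL were treated with 10 μM compound for 30 min, heated in aliquots for 3 min across 48°C-58°C, pooled, extracted in PBS with 0.5% NP-40 at 4°C, and centrifuged at 21,000xg for 90 min to give the soluble supernatant.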

[2] = compound: CC1=C(C=C(C=C1)NC(=O)C2=CC(=CC=C2)N(C)C)NC(=O)C3=CC=C(C=C3)O
Summary of the method: as §1

[3] = compound: CC1=CC=C(C=C1)SC2=C3C=C(SC3=CN=C2)C(=O)N
Summary of the method: as §1

[4] = compound: CC1=NC(=CC=C1)C2=C(N=C(N2)C(C)(C)C)C3=CC4=NC=CN=C4C=C3
Summary of the method: as §1

[5] = compound: CCCCN(Cc1ccc(C(=O)NO)cc1)C(=O)Nc1ccccc1 [Nexturastat A]
Summary of the method: as §1

[6] = compound: CCCS(=O)(=O)Nc1ccc(F)c(C(=O)c2c[nH]c3ncc(-c4ccc(Cl)cc4)cc23)c1F [vemurafenib]
Summary of the method: as §1

[7] = compound: CCCS(=O)(=O)Nc1ccc(F)c(C(=O)c2c[nH]c3ncc(Cl)cc23)c1F
Summary of the method: as §1

[8] = compound: CCCc1cc(C)[nH]c(=O)c1CNC(=O)c1cc(-c2ccnc(N3CCN(C)CC3)c2)cc2c1cnn2C(C)C
Summary of the method: as §1

[9] = compound: CCN(CC)Cc1ccc2cc(COC(=O)Nc3ccc(C(=O)NO)cc3)ccc2c1 [givinostat]
Summary of the method: as §1

[10] = compound: CCN(CCCOc1ccc2c(Nc3cc(CC(=O)Nc4cccc(F)c4)[nH]n3)ncnc2c1)CCOP(=O)(O)O [barasertib]
Summary of the method: as §1

[11] = compound: CC[C@@H]1C(=O)N(C)c2cnc(Nc3ccc(C(=O)NC4CCN(C)CC4)cc3OC)nc2N1C1CCCC1
Summary of the method: as §1

[12] = compound: CC[C@@H]1C(=O)N(C)c2cnc(Nc3ccc(C(=O)N[C@H]4CC[C@H](N5CCN(CC6CC6)CC5)CC4)cc3OC)nc2N1C(C)C [volasertib]
Summary of the method: as §1

[13] = compound: CC[C@H](C)N1C=C(C2=C(C=C(C=C21)C3=CN=C(C=C3)N4CCNCC4)C(=O)NCC5=C(C=C(NC5=O)C)C)C
Summary of the method: as §1

[14] = compound: CC[C@H](C)[C@@H](C(=O)N[C@@H]([C@@H](C)O)C(=O)N[C@@H](CC(C)C)C(=O)[C@]1(CO1)C)NC(=O)[C@H]([C@@H](C)CC)N(C)C(=O)C [epoxomicin]
Summary of the method: as §1

[15] = compound: CCn1c(C(=O)N(C2CC2)C2CC2)cc2c3c(ncn3C)c(Nc3cc(C)n(C)n3)nc21
Summary of the method: as §1

[16] = compound: CCn1cc(-c2ccnc3[nH]c(-c4cccc(CN(C)C)c4)cc23)c(-c2ccc(NC(=O)N(C)C)cc2)n1
Summary of the method: as §1

[17] = compound: CN(C)CC(=O)Nc1ccc2[nH]c(=O)c3ccccc3c2c1
Summary of the method: as §1

[18] = compound: CN(CCOC1=CC=C(C=C1)C[C@H]2C(=O)NC(=O)S2)C3=CC=CC=N3 (racemic) [rosiglitazone]
Summary of the method: as §1

[19] = compound: CN1C2=C(C3=C1C(=O)N(N=C3)CC4=CC(=CC=C4)N)SC(=C2)S(=O)C
Summary of the method: as §1

[20] = compound: CN1CCC(CNc2ccc3ncc(-c4cccc(OC(F)(F)F)c4)n3n2)CC1
Summary of the method: as §1

UniProt Q15057, sequence (Q15057 whole entry, looked up): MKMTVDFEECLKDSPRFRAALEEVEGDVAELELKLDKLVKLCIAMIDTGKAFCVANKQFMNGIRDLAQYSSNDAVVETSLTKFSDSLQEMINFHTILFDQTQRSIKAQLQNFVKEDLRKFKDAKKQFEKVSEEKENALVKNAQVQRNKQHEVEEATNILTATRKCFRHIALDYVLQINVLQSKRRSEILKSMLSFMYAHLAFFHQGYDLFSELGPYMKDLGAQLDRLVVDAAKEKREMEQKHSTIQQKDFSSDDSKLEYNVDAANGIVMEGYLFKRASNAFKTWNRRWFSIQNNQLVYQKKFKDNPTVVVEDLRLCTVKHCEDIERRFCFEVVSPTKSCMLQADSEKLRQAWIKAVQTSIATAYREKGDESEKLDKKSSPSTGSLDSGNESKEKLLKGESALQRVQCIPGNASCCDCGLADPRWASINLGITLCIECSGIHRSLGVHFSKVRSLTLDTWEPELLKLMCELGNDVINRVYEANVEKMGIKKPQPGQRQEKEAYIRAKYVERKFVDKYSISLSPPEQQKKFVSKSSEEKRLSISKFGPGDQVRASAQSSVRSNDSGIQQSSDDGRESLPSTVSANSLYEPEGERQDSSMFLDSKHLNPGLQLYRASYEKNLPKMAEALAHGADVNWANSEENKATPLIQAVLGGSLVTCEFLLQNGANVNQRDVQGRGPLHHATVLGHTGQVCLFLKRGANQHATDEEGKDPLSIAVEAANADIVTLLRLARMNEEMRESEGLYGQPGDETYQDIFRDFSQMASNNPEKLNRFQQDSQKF
UniProt P55196, sequence (P55196 whole entry, looked up): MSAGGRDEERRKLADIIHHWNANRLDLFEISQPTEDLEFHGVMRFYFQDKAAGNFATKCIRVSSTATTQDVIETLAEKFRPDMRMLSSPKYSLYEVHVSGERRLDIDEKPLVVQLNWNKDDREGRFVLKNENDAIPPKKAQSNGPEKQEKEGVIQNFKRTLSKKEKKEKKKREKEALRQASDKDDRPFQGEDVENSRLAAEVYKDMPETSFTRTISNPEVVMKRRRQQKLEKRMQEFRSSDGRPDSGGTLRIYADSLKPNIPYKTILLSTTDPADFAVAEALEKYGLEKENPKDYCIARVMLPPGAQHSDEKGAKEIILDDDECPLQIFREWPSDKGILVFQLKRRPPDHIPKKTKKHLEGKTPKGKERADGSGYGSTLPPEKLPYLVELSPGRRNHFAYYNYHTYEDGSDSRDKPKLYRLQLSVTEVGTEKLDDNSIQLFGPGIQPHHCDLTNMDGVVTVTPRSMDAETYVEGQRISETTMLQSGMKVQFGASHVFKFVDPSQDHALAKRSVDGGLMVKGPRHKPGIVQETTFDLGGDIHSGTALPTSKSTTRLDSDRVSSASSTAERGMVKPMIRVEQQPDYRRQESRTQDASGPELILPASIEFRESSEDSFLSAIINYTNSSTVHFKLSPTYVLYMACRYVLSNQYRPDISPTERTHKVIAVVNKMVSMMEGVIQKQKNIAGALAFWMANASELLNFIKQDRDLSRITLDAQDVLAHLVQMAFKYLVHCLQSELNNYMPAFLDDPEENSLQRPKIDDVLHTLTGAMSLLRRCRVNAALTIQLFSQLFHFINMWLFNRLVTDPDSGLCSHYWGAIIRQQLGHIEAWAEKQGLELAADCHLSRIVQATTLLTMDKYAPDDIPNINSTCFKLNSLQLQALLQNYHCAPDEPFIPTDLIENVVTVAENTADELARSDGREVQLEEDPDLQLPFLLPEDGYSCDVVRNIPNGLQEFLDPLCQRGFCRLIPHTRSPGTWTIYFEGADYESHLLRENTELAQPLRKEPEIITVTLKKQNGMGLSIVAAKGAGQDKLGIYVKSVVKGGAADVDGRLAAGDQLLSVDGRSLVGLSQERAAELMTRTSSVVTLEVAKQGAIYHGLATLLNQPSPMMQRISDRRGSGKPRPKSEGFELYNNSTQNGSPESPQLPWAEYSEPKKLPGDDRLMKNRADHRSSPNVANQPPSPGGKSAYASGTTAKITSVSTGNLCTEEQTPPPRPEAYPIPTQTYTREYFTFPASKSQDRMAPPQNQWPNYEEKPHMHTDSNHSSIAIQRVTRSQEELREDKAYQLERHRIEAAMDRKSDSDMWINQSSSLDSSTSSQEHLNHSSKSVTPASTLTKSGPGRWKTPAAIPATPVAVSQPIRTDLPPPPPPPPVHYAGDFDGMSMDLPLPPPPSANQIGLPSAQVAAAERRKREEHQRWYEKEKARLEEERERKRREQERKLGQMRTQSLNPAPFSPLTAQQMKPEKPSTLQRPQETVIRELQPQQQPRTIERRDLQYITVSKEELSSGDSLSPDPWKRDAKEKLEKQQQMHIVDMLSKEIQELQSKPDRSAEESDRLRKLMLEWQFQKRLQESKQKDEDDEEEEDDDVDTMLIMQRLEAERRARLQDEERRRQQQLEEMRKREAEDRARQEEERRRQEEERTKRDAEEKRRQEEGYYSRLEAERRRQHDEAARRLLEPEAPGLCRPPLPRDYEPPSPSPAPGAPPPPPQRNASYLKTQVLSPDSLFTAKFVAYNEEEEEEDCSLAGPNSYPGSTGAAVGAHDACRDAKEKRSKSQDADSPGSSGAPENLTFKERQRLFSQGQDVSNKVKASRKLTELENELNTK
UniProt Q8NHH9, sequence (Q8NHH9 whole entry, looked up): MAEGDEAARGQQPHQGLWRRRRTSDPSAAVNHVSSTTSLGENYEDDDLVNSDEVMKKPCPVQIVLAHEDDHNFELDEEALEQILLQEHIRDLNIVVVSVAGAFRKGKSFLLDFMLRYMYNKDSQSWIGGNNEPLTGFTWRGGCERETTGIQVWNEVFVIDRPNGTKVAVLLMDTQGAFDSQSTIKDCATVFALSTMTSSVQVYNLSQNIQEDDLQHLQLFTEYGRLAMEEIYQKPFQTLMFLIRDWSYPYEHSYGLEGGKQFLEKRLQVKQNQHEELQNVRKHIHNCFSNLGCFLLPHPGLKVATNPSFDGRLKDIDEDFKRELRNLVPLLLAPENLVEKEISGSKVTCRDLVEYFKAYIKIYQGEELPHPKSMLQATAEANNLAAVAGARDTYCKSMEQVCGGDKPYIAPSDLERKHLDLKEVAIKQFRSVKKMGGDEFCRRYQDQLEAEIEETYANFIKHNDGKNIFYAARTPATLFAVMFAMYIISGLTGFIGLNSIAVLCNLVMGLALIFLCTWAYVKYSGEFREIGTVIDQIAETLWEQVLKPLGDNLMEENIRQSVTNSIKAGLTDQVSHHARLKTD
UniProt Q9P287, sequence (Q9P287 whole entry, looked up): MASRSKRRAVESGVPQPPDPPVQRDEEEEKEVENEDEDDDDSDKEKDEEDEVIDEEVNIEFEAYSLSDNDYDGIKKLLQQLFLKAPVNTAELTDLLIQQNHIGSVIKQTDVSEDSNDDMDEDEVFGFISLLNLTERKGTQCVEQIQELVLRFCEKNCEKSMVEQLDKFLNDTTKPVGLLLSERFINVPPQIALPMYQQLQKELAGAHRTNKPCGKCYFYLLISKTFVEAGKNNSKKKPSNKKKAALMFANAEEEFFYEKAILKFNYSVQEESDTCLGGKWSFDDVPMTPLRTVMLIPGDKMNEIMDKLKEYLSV
UniProt P55957, sequence (P55957 whole entry, looked up): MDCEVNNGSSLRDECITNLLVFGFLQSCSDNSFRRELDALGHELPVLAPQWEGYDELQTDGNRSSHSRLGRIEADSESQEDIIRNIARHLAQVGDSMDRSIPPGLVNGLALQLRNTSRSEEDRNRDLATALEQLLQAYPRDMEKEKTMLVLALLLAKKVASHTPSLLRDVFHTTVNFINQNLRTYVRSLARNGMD
UniProt Q9H0E9, sequence (Q9H0E9 whole entry, looked up): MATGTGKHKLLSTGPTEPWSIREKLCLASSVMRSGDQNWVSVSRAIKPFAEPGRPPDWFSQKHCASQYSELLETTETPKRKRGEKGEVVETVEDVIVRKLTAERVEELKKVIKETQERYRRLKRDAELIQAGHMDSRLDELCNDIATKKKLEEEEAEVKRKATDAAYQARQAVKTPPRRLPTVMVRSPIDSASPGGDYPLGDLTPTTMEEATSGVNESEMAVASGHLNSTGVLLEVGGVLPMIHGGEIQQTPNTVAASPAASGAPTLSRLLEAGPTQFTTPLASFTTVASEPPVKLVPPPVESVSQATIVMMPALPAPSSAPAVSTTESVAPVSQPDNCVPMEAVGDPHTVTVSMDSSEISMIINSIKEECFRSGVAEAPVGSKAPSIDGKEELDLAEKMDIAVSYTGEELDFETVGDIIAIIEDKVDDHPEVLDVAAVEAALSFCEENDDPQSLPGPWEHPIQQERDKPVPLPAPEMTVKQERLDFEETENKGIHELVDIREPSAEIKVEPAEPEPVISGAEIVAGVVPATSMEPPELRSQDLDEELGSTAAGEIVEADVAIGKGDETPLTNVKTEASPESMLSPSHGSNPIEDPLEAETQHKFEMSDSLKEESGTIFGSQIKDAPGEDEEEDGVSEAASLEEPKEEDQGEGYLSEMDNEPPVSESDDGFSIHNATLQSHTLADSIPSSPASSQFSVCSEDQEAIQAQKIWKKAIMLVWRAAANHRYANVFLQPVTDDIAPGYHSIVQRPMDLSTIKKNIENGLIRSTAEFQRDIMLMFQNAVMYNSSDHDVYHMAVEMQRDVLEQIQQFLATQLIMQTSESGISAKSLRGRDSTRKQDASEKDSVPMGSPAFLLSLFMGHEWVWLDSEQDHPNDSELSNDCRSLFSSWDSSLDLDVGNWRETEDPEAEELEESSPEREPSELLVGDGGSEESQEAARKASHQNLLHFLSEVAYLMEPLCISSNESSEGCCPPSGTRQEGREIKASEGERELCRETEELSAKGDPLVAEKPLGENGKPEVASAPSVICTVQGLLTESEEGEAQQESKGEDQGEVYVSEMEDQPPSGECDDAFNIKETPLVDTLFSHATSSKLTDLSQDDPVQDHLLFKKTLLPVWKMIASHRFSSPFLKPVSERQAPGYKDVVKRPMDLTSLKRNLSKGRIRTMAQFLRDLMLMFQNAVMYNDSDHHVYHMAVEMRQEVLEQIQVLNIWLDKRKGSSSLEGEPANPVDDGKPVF

Target | log2 fold change [1] | log2 fold change [2] | log2 fold change [3] | log2 fold change [4] | log2 fold change [5] | log2 fold change [6] | log2 fold change [7] | log2 fold change [8] | log2 fold change [9] | log2 fold change [10] | log2 fold change [11] | log2 fold change [12] | log2 fold change [13] | log2 fold change [14] | log2 fold change [15] | log2 fold change [16] | log2 fold change [17] | log2 fold change [18] | log2 fold change [19] | log2 fold change [20]
ABHD16A (UniProt O95870) | 0.01 | -0.084 | -0.051 | -0.057 | 0.118 | -0.001 | -0.036 | 0.09 | 0.037 | 0.008 | 0.134 | 0.079 | -0.01 | -0.008 | -0.092 | -0.09 | -0.018 | -0.003 | -0.076 | 0.283
ATG9A (UniProt Q7Z3C6) | -0.019 | -0.017 | 0.038 | 0.008 | -0.018 | -0.006 | 0.019 | 0.007 | 0.019 | 0.045 | -0.019 | -0.326 (active) | 0.027 | -0.007 | 0.002 | -0.06 | 0.018 | 0.008 | 0.058 | -0.118
AGO1 (UniProt Q9UL18) | -0.213 | -0.021 | -0.025 | 0.193 | 0.084 | -0.023 | -0.006 | -0.111 | 0.071 | -0.064 | 0.215 | 0.124 | -0.1 | -0.148 | -0.029 | 0.032 | 0.098 | 0.042 | 0.14 | -0.151
BCCIP (UniProt Q9P287) | -0.023 | -0.015 | -0.009 | -0.01 | -0.002 | 0.02 | 0.036 | -0.004 | 0.035 | 0.033 | -0.009 | -0.047 | -0.005 | 0.092 | -0.04 | 0.033 | 0.019 | 0.042 | 0.047 | -0.043
BUB1B isoform 3 (UniProt O60566) | 0.004 | -0.031 | 0.059 | -0.014 | 0.087 | 0.058 | 0.14 | 0.043 | 0.118 | 0.034 | -0.127 | -0.66 (active) | 0.056 | 0.02 | -0.055 | 0.043 | 0.065 | 0.089 | 0.013 | -0.078
AGPAT1 (UniProt Q99943) | -0.037 | -0.029 | -0.014 | -0.03 | -0.052 | 0.017 | -0.004 | 0.004 | 0.005 | 0.047 | -0.032 | -0.243 (active) | 0.015 | -0.056 | -0.007 | -0.006 | 0.032 | -0.011 | -0.102 | 0.315 (active)
ATP11A (UniProt P98196) | -0.033 | -0.022 | -0.039 | -0.007 | -0.005 | 0.032 | -0.027 | -0.035 | -0.007 | -0.033 | 0.266 | 0.058 | -0.094 | 0.001 | 0.026 | -0.022 | 0.031 | 0.045 | -0.083 | 0.084
BRD8 (UniProt Q9H0E9) | 0.002 | 0.026 | -0.01 | 0.017 | -0.098 | 0.027 | 0.01 | 0.002 | -0.153 | -0.026 | 0.038 | -0.044 | -0.013 | 0.039 | 0.035 | 0.043 | -0.044 | 0.003 | 0.025 | -0.063
ATL2 (UniProt Q8NHH9) | 0.022 | -0.107 | -0.013 | 0.029 | 0.037 | -0.004 | 0.005 | -0.104 | 0.023 | 0.019 | 0.031 | 0.037 | 0.066 | 0.092 | -0.051 | -0.127 | 0.028 | 0.017 | -0.078 | -0.032
ACADVL isoform 3 (UniProt P49748) | -0.004 | 0.01 | 0.024 | -0.002 | -0.073 | -0.009 | 0.01 | -0.002 | 0.026 | 0.006 | 0.119 | 0.099 | -0.007 | 0.025 | 0.008 | -0.014 | 0.004 | -0.004 | -0.054 | -0.045
AFDN isoform 5 (UniProt P55196) | -0.031 | -0.049 | 0 | 0.087 | -0.033 | 0.021 | 0.023 | 0.007 | 0.062 | 0.015 | -0.072 | -0.254 (active) | 0.05 | 0.047 | -0.047 | -0.099 | 0.008 | 0.044 | -0.003 | -0.353 (active)
ACAP2 (UniProt Q15057) | -0.046 | 0 | -0.038 | 0.033 | 0 | 0.046 | 0.057 | -0.04 | 0.028 | 0 | -0.034 | -0.192 | 0.066 | -0.002 | -0.007 | -0.015 | 0.065 | 0.023 | -0.004 | 0.063
BID isoform 2 (UniProt P55957) | -0.054 | -0.02 | 0.029 | 0.012 | -0.056 | 0.117 | 0.001 | 0.016 | -0.001 | -0.01 | 0.013 | -0.196 | -0.022 | -0.036 | -0.022 | 0.045 | 0.042 | 0.001 | -0.068 | -0.048
ATP1A1 (UniProt P05023) | 0.002 | 0.01 | 0.015 | 0.025 | -0.019 | 0.017 | 0.005 | 0.068 | -0.001 | -0.02 | 0.058 | 0.059 | -0.029 | -0.025 | 0.021 | -0.026 | -0.009 | -0.004 | -0.053 | 0.26 (active)
ATP12A isoform 2 (UniProt P54707) | -0.001 | -0.006 | 0 | 0.005 | -0.132 | -0.03 | -0.072 | -0.021 | -0.009 | 0.015 | 0.081 | 0 | -0.029 | 0.013 | 0.04 | -0.031 | -0.047 | 0.015 | -0.085 | 0.242 (active)
ATAD1 (UniProt Q8NBU5) | 0.019 | -0.034 | 0.012 | -0.012 | -0.305 | 0.076 | 0.022 | 0.045 | 0.046 | 0.055 | -0.008 | -0.127 | 0.056 | 0.065 | -0.013 | -0.027 | 0.064 | 0.021 | -0.033 | -0.046
